Results reported in PubChem BioAssay (NCATS).
Where “and” joins values, the source holds several entries; their conditions need not be identical. Equal entries are not always repeated. Results filed as inconclusive are left out. A number with no mark means an inactive call. Calls of active or inactive are those of the source. Calls follow the shape of the dose curve; as a rule, active = well fitted cell-killing curve with a large enough effect; inconclusive = small, poorly fitted or top-dose-only effect; inactive = flat fitted curve, though single readings scatter.
% is scaled to controls: 0 for no effect and ±100 for the full control effect; potency is read from the fitted curve at half-maximal effect.

Experiment: Cellular viability qHTS for adrenocortical cancer (ACC) cell line SW-13 (AID 1963989); also: nearly all actives have a fitted effect of over 65% in size;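 as to activity (max response): cells grown in serum-free medium with ITS supplement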
Conditions: SW-13 ACC cells viability, CellTiter-Glo, 48 h; activity (max response): stronger effect = lower value
How it was run: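 Viability was read as CellTiter-Glo luminescence after 48 h compound treatment (up to 46 uM final) of SW-13 cells grown serum-free; titration curves were fit with a four-parameter logistic model to give IC50 and efficacy.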
For `O=C(CCCl)NCCc1ccccc1`, the activity (max response) was -1.73%.
`O=C(CO)[C@@H](O)[C@H](O)[C@@H](O)CO` showed an activity (max response) of 0.0107%.
In the case of `Nc1ccc(C(=O)O)c(O)c1`, the activity (max response) is reported as 12.8%.
`Oc1cc(O)c2c(c1)O[C@H](c1ccc(O)c(O)c1)[C@H](O)C2` gave an activity (max response) of 11.2%.
With `Nc1ccc(S(=O)(=O)Nc2cnc3ccccc3n2)cc1` the activity (max response) was 8.58%.
For `CC(=O)N[C@@H](CC(C)C)C(=O)O`, the activity (max response) was 7.87%.
Work on `Cc1ccc(-c2nc(N)nc3c2nnn3Cc2cccc(CO[C@H]3CCOC3)n2)o1` yielded an activity (max response) of -12.5%.
`Nc1ccc([N+](=O)[O-])c(C(F)(F)F)c1` showed an activity (max response) of 0.003%.
`CCCNC(C)(C)COC(=O)c1ccccc1` gave an activity (max response) of -2.6%.
Compound `CCOCCOC(=O)/C=C/c1ccc(OC)cc1` has an activity (max response) of -3.52%.
`COCc1c(-c2ccc(NC(=O)Nc3cc(C(F)(F)F)ccc3F)c(F)c2)c2c(N)ncnn2c1CN1CCOCC1` gave an activity (max response) of -5.64%.
`C=C[C@H]1CN2CC[C@H]1C[C@@H]2[C@@H](O)c1ccnc2ccc(OC)cc12` showed an activity (max response) of 6.85%.
For `CC(=O)Nc1ccc(C(=O)Nc2ccccc2N)cc1`, the Potency was 11.2 µM (active).
With `COc1cccc2c1C(=O)c1c(O)c3c(c(O)c1C2=O)C[C@@](O)(C(=O)CO)C[C@@H]3O[C@H]1C[C@H](N)[C@H](O[C@@H]2CCCCO2)[C@H](C)O1` the Potency was 0.731 µM (active).
With `OC1(c2ccc(Cl)c(C(F)(F)F)c2)CCN(CCCC(c2ccc(F)cc2)c2ccc(F)cc2)CC1` the Potency was 4.11 µM (active).
With `CCN1/C(=C/C(C)=O)Sc2ccc(OC)cc21` the activity (max response) was 3.06%.
For `CCOC(=O)CCNc1cc(N2CCc3ccccc3CC2)nc(-c2ccccn2)n1`, the Potency was 1.26 µM (active).
With `CCN(C(=O)c1ccccc1OC)c1cc2c(cc1N1CCNC[C@H]1C)n(C)c(=O)n2C` the activity (max response) was 1.48%.
`NS(=O)(=O)c1cc2c(cc1C(F)(F)F)NC(Cc1ccccc1)NS2(=O)=O` (stereo not given) showed an activity (max response) of 1.49%.
With `NC12CC3CC(CC(C3)C1)C2` the activity (max response) was 13.7% and -1.26%.
`C[C@]12CCCN1CC1=NNC(=O)c3cc(F)cc4[nH]c2c1c34` gave an activity (max response) of -23.5%.
Work on `N=C(N)c1ccc2nc(-c3cc(CC(=O)N[C@@H](CC(=O)O)C(=O)O)cc(-c4cc(S(N)(=O)=O)ccc4O)c3O)[nH]c2c1` yielded an activity (max response) of 10.3%.
For `C(=C\c1ccccc1)/CN1CCN(C(c2ccccc2)c2ccccc2)CC1`, the activity (max response) was -1.91%.
Compound `N#Cc1ccc(C2CCCc3cncn32)cc1` (stereo not given) has an activity (max response) of -11.9%.
With `CC(C)CCCC(C)N` (stereo not given) the activity (max response) was 3.28%.
In the case of `CCC(=C/[C@H](C)C/C=C/C(C)=C/[C@@H](C)C(=O)[C@@H](C)[C@H](O)[C@@H](C)C/C(C)=C/C(=O)O)/C=C/[C@@H]1OC(=O)C=C[C@@H]1C`, the Potency is reported as 0.0251 µM (active).
With `NC(=O)/C(=C/n1cnc(-c2cc(C(F)(F)F)cc(C(F)(F)F)c2)n1)c1cncnc1` the Potency was 3.98 µM (active).
Compound `O=C(O)C(S)C(S)C(=O)O` (stereo not given) has an activity (max response) of 13.2%.
For `CN1CCCN=C1/C=C/c1cccs1`, the activity (max response) was 0.0735% and 9.48%.
`Cn1cc(-c2c[nH]c3ncnc(N4CCOCC4)c23)cn1` gave an activity (max response) of 0.0559%.
For `COc1ccc(/C=C\c2cc(OC)c(OC)c(OC)c2)cc1O`, the Potency was 0.01 µM (active).
Work on `CCn1cc(C(=O)O)c(=O)c2cnc(N3CCCC3)nc21` yielded an activity (max response) of -7.72%.
With `COc1cccc2c1C(=O)c1c(O)c3c(c(O)c1C2=O)C[C@@](O)(/C(CO)=N/NC(=O)CCCCCN1C(=O)C=CC1=O)C[C@@H]3O[C@H]1C[C@H](N)[C@H](O)[C@H](C)O1` the Potency was 3.55 µM (active).
Work on `CCCOc1ccn2c(C(C)=O)cc(-c3ccccc3S(C)(=O)=O)c2c1` yielded an activity (max response) of 0.517%.
With `O=C(CCCCCCNC(=O)c1cnc(N(c2ccccc2)c2ccccc2Cl)nc1)NO` the Potency was 14.1 µM (active).
With `O=C1NC(=O)/C(=C/c2ccc3nccc(-c4ccncc4)c3c2)S1` the Potency was 1 µM (active).
For `CN[C@H]1CC[C@@H](c2ccc(Cl)c(Cl)c2)c2ccccc21`, the Potency was 20.6 µM (active) and 28.2 µM (active).
In the case of `CN(C)CCn1nnnc1SCC1=C(C(=O)O)N2C(=O)[C@@H](NC(=O)Cc3csc(N)n3)[C@H]2SC1`, the activity (max response) is reported as 8.48%.
With `C[C@@H]1C(=O)OC2[C@H](O)[C@]34[C@H]5C[C@@H](C(C)(C)C)[C@]36[C@@H](OC(=O)[C@@H]6O)O[C@@]4(C(=O)O5)[C@]21O` (stereo not given in full) the activity (max response) was 5.05%.
In the case of `COc1c(Nc2ncc(Cl)c(N[C@H]3[C@H](C(N)=O)[C@@H]4C=C[C@@H]3C4)n2)ccc2c1CCC(N1CCOCC1)CC2` (stereo not given in full), the Potency is reported as 15.8 µM (active).
